Where “and” joins values, the source holds several entries; their conditions need not be identical. Identical values can stand only once. In all, about 360,000 compounds went through this assay and about 10,000 (2.8%) were called active. Not shown: some 4% with an inconclusive outcome. Calls follow the shape of the dose curve; as a rule, active = well fitted inhibition curve with a large enough effect; inconclusive = small, poorly fitted or top-dose-only effect; inactive = flat fitted curve, though single readings scatter. Shown is part of a subset that was picked to be rich in actives.
Target: Serine/threonine-protein kinase PLK1 (Homo sapiens) (UniProt P53350)
Experiment: qHTS for Inhibitors of PLK1-PDB (polo-like kinase 1 - polo-box domain): Primary Screen; also: nearly all actives have a fitted effect of over 65% in size; as to max response, negative = inhibition: series mostly up to about 57 µM
Conditions: Plk1 PBD binding of FITC phosphopeptide, fluorescence polarization
% is scaled to controls: 0 for no effect and ±100 for the full control effect; potency is read from the fitted curve at half-maximal effect.

Sequence of Serine/threonine-protein kinase PLK1 (Homo sapiens) (P53350 whole entry, looked up, the tested form may be a part): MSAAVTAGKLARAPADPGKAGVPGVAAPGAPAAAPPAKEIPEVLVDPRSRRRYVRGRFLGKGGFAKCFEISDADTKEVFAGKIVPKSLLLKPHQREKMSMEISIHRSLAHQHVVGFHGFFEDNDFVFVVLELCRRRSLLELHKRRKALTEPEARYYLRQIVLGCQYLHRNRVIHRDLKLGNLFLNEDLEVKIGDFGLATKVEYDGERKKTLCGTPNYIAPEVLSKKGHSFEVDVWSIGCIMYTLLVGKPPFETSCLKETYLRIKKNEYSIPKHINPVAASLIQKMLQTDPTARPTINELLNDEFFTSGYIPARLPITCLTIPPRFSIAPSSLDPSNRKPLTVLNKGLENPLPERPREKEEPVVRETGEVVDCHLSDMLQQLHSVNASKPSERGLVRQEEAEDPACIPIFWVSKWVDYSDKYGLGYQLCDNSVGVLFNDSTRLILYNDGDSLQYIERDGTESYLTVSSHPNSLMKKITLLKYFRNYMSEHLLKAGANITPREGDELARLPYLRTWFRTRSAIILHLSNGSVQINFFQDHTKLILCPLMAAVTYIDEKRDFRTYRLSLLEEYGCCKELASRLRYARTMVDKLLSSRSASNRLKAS

Row | SMILES | max response, negative = inhibition | Potency
1 | COc1ccc(S(=O)(=O)N2CCOCC2)c(C)c1C | -1.42% (inactive) | –
2 | CCCCC(=O)N(C)c1c(CC)nc2c(OCc3ccc(Cl)cc3Cl)cccn12 | -5.31% (inactive) | –
3 | CC1CCN(C(=S)c2cccc(O)c2)CC1 | – | 18.9 µM (active)
4 | CN(C(=O)CN1CCN(c2cc(-c3ccc(OCc4ccccc4)cc3)ncn2)CC1)c1ccccc1 | 2.08% (inactive) | –
5 | O=C(COC(=O)c1ccc(S(=O)(=O)N2CCCCCC2)cc1)Nc1ccccc1C(F)(F)F | -1.71% (inactive) | –
6 | Cc1nc([N+](=O)[O-])nn1C12CC3CC(CC(Br)(C3)C1)C2 | – | 4.74 µM (active)
7 | COc1ccc(OC)c(-n2c(=S)[nH]c3cc(C(=O)N4CCCCC4)ccc3c2=O)c1 | 2.08% (inactive) | –
8 | COc1cccc(CNC(=O)c2cccnc2Sc2ccc(Cl)cc2)c1 | -0.639% (inactive) | –
9 | Cc1nn(-c2ccc(F)cc2)c(Cl)c1/C=C(/CCC(=O)O)c1nc2ccccc2s1 | – | 59.7 µM (active)
10 | CCCCCC(=O)N1C[C@H](O)[C@@H](n2cc(COC(=O)c3ccccc3)nn2)C[C@@H]1c1ccc(C)cc1 | -4.42% (inactive) | –
11 | COC(=O)c1ccc2nc(-c3cccc(Br)c3)c(Cc3ccccc3C(F)(F)F)n2c1 | -0.95% (inactive) | –
12 | C=CCOc1ccc(/C=N/n2cncn2)cc1OC | -1.5% (inactive) | –
13 | COc1ccc(C2CC(c3cccs3)=NN2C(=O)CCC(=O)O)cc1OC (stereo unspecified) | – | 23.8 µM (active)
14 | Cc1ccccc1CN1C(=O)CSCC1(C)C(=O)Nc1c(C)cccc1C (stereo unspecified) | -3.6% (inactive) | –
15 | Cn1c2c(c(=O)n(C)c1=O)C(c1cccc(F)c1)C(C#N)=C(N)O2 (stereo unspecified) | -22.7% (inactive) | –
16 | CCCCOCCCNC(=O)C[C@@H]1C[C@@]2(C(=O)OC)CCCCC=C2N(CCC2=CCCCC2)C1=O | 1.64% (inactive) | –
17 | COc1ccc(C2=Nc3ccccc3NC(=O)C2N(C(=O)c2cc3ccccc3[nH]2)c2ccccc2)cc1 (stereo unspecified) | 5.46% (inactive) | –
18 | CCc1ccccc1NC(=O)CN1CCN(C(=O)c2cc(C3CC3)nn2-c2ccccc2)CC1 | 7.48% (inactive) | –
19 | COC(=O)C1=C(N)Oc2cc(C)[nH]c(=O)c2C1c1ccc(Cl)cc1 (stereo unspecified) | – | 23.8 µM (active)
20 | COC(=O)c1ccc(NC(=O)C23CC4CC(C2)CC(n2cnc(Cl)n2)(C4)C3)cc1 | – | 23.8 µM (active)
21 | CCNC(=O)C1CCCN(C(=O)c2ccc(OC)cc2OC)CC1 (stereo unspecified) | -11.4% (inactive) | –
22 | CC(=O)N(C1=C(Cl)C(=O)c2ccccc2C1=O)c1ccc(C(=O)O)cc1 | – | 2.99 µM (active)

Row | SMILES | max response, negative = inhibition | Potency
23 | Cc1cccc(CNC(=O)c2sc(=O)n(Cc3ccccc3C)c2C)c1 | -6.16% (inactive) | –
24 | Cc1ccnc(NS(=O)(=O)c2ccc(NC(=O)c3ccc(S(=O)(=O)N(C)C)cc3)cc2)n1 | – | 26.7 µM (active)
25 | COCCCNC(=O)c1cccc2c(-c3ccc(O)c(OC)c3)coc12 | -12.1% (inactive) | –
26 | O=C(Nc1ccc(S(=O)(=O)N2CCOCC2)cc1)C1CCN(S(=O)(=O)c2ccc(Cl)cc2)CC1 | 3.5% (inactive) | –
27 | Cc1ccnc(SC2CC(=O)N(c3ccccc3)C2=O)n1 (stereo unspecified) | -15.5% (inactive) | –
28 | CC(C)(C)Cc1c(C2CCCCC2)nc2ccc(Br)cn12 | 3.52% (inactive) | –
29 | CCc1nc2c(OCc3cccc(OC)c3)cccn2c1N(C)C(=O)C(C)C | -12% (inactive) | –
30 | CCOC(=O)C1CCN(CC(=O)Nc2ccc(OC)c(S(=O)(=O)N3CCCCC3)c2)CC1 | 3.48% (inactive) | –
31 | O=C(O)CCn1cc(/C=C/C(=O)c2ccc(Cl)cc2)c(-c2cccc(Br)c2)n1 | – | 21.2 µM (active)
32 | CN(CCO)C(=O)c1nc[nH]c1C(=O)N(C)Cc1ccccc1 | -6.79% (inactive) | –
33 | CCCCOC(=O)Cn1c(=N)n(CCN(CC)CC)c2ccccc21 | – | 21.2 µM (active)
34 | CCOC(=O)[C@]12CCCC=C1N(Cc1ccc3c(c1)OCO3)C(=O)[C@H](CC(=O)NCc1cccs1)C2 | -29.1% (inactive) | –
35 | CCc1nc2c(OCC(N)=O)cccn2c1N(C)C(=O)c1ccc(OC)cc1 | -13.5% (inactive) | –
36 | CC(=O)Nc1cc(-c2ccccc2N(C)C)cn2c(-c3ccc(F)c(Cl)c3)cnc12 | -6.53% (inactive) | –
37 | COc1cccc(NC(=O)Nc2ccc(F)cc2)c1 | -6.36% (inactive) | –
38 | CN(Cc1cn(Cc2ccc(C(F)(F)F)cc2)nn1)C1CN(Cc2cn(Cc3ccc(C(F)(F)F)cc3)nn2)S(=O)(=O)C1 (stereo unspecified) | -2.76% (inactive) | –
39 | CCCCCCn1c(SCC(=O)c2ccccc2)nc2c1c(=O)[nH]c(=O)n2C | -19.2% (inactive) | –
40 | Cc1ccc(S(=O)(=O)N2CCC(=O)N([C@H](COCc3ccccc3)C(C)C)CC2)cc1 | -7.98% (inactive) | –
41 | O=C(CNC(=O)N1CC(=O)Nc2ccccc21)Nc1ccc(Br)cc1F | -4.26% (inactive) | –
42 | Cc1snc(SCc2c(F)cccc2Cl)c1C#N | -3.96% (inactive) | –
43 | Cc1cccc(C)c1-n1nnnc1C(CCc1ccccc1)N1CCN(C/C=C/c2ccccc2)CC1 (stereo unspecified) | -10.6% (inactive) | –
44 | O=S1(=O)CC(N2CCSCC2)CN1Cc1cn(Cc2cccc(Cl)c2)nn1 (stereo unspecified) | 1.2% (inactive) | –

Row | SMILES | max response, negative = inhibition | Potency
45 | Fc1ccc(COc2cccc(-c3n[nH]c(=S)o3)c2)cc1 | – | 6.7 µM (active)
46 | CC(=O)NS(=O)(=O)c1ccc(NC(=S)NC(=O)C(C)(C)C)cc1 | -8.92% (inactive) | –
47 | CC1(c2cccc(N)c2)OCCO1 | -12.9% (inactive) | –
48 | Cc1csc(NC(=O)c2ccc(-c3ccc(Cl)cc3Cl)o2)n1 | -15% (inactive) | –
49 | CC(C)NC(=O)Nc1ccc2c(c1)C(=O)N([C@H](C)CO)C[C@H](C)[C@@H](CN(C)Cc1ccc(C(F)(F)F)cc1)OCCCC[C@@H](C)O2 | -16.7% (inactive) | –
50 | Cc1ccc(-n2c(SCC(=O)N/N=C/C=C/c3ccccc3[N+](=O)[O-])nc3ccccc3c2=O)cc1 | 1.55% (inactive) | –
51 | CCN(CC)C(=O)C1=C(C)N(Cc2ccccc2)C(=O)C(CC(=O)NC(c2ccccc2)c2ccccc2)C1 (stereo unspecified) | -7.71% (inactive) | –
52 | CSc1ncnc2c1ncn2CCCNCC(C)c1ccccc1 (stereo unspecified) | 1.77% (inactive) | –
53 | CCn1c(SCC(=O)c2ccc(Cl)s2)nnc1-c1cccs1 | -17.2% (inactive) | –
54 | CCCCCNC(=O)C(c1ccc(OC)cc1)n1c(=O)c(-c2ccccc2)nc2ccccc21 (stereo unspecified) | -10.5% (inactive) | –
55 | CCOC(=O)[C@]12CCC=C1N(CCC1=CCCCC1)C(=O)[C@H](CC(=O)NCc1ccc(C)o1)C2 | -24.8% (inactive) | –
56 | Cc1cccc(CN2CCN(C3CN(Cc4cn(Cc5cc(C)cc(C)c5)nn4)S(=O)(=O)C3)CC2)c1 (stereo unspecified) | -3.6% (inactive) | –
57 | Cc1cccc(C)c1NC(=O)CSc1nc2c([nH]1)c(=O)n(C)c(=O)n2C | -5.89% (inactive) | –
58 | COc1cccc(CN(C)C(=O)CC23CC4CC(CC(C4)C2)C3)c1OC | – | 29.9 µM (active)
59 | Cc1c(Br)cc(C(=O)N2CCCCCC2)c(C)c1C | -5.8% (inactive) | –
60 | COc1cccc(-c2cnc3c(NC(C)=O)cc(-c4cc(F)ccc4OC)cn23)c1 | -5.58% (inactive) | –
61 | COc1ccccc1-n1c(=S)[nH]c2c(sc(=S)n2-c2ccc(C)cc2C)c1=O | – | 6.7 µM (active)
62 | Cc1ccc(C)c(S(=O)(=O)N2CCN(C(=O)Nc3ccccc3)CC2)c1 | -2.91% (inactive) | –
63 | Cc1ccc(-c2nn(-c3ccccc3)cc2/C=C/C(=O)Nc2cccc(S(N)(=O)=O)c2)cc1 | -5.39% (inactive) | –
64 | Cc1ccc(OC(=O)CCC(=O)Nc2ccc(Br)cc2)cc1 | -3.3% (inactive) | –
65 | Cc1[nH]c2ccccc2c1C(=O)c1cc([C@H](NC(=O)OC(C)(C)C)C(C)C)sc1N | -13.9% (inactive) | –
66 | O=C(Nc1ccc(S(=O)(=O)N2CCCCC2)cc1)C1CC(=O)N(c2ccc(F)cc2)C1 (stereo unspecified) | -7.84% (inactive) | –

Row | SMILES | max response, negative = inhibition | Potency
67 | O=C(CCc1ccc(O)cc1)NN=Cc1cc(Br)ccc1O | -9.45% (inactive) | –
68 | CC(C)N=C1CCCC1C(=S)SSC(=S)C1CCCC1=NC(C)C (stereo unspecified) | – | 9.47 µM (active)
69 | O=S1(=O)CCN(Cc2ccccc2)CC1 | -2.26% (inactive) | –
70 | CCN1CCN(C2CCCCC2NS(=O)(=O)c2ccc(Cl)cc2)CC1 (stereo unspecified) | – | 26.7 µM (active)
71 | Cc1nn(CC(=O)N2CCCCC2)c(=O)c2nn(-c3ccccc3)c(C)c12 | -14.5% (inactive) | –
72 | c1ccc2c(c1)nnn2-c1ccncc1 | -7.91% (inactive) | –
73 | Cc1c(C)c2ccc(OCC(=O)N3CCN(c4cccc(Cl)c4)CC3)cc2oc1=O | -4.22% (inactive) | –
74 | COC(=O)C[C@H]1C=C[C@@H](NS(=O)(=O)c2ccc(C)cc2)[C@@H](CO)O1 | 2.12% (inactive) | –
75 | Cc1csc(=O)n1CCC(=O)OCC(=O)Nc1ccc(N2CCOCC2)cc1 | 1% (inactive) | –
76 | Cc1ccc(NC(=O)Nc2ccccc2)c(Br)c1 | -8.61% (inactive) | –
77 | CCc1ccc(/C=N/NC(=O)c2ccc(OC3CCCC3)cc2)s1 | – | 11.9 µM (active)
78 | O=C(Oc1ccccc1C(=S)N1CCCCC1)c1cc([N+](=O)[O-])cc([N+](=O)[O-])c1 | – | 2.12 µM (active) and 2.67 µM (active)
79 | CC(C)Oc1ccc(CC(=O)NNC(=S)Nc2ccc(Br)cc2)cc1 | – | 13.4 µM (active)
80 | CC(=O)N1CCc2c(sc(NC(=O)CCS(=O)(=O)c3ccccc3)c2C#N)C1 | -11.3% (inactive) | –
81 | CCOc1ccccc1N1CCN(C(=S)Nc2ccc(S(N)(=O)=O)cc2)CC1 | -0.318% (inactive) | –
82 | COC(=O)c1ccc2nc(-c3ccc(OC)c(OC)c3)c(Cc3ccccc3)n2c1 | -13.8% (inactive) | –
83 | O=C(c1cccc(F)c1)N1CCN(c2ccc([N+](=O)[O-])c(N3CCCCC3)c2)CC1 | -8.34% (inactive) | –
84 | COc1ccc(-c2cc(NC=O)c3ncc(-c4cc(OC)c(OC)c(OC)c4)n3c2)c(OC)c1 | -18.1% (inactive) | –
85 | Cc1ccc(CC2(C)C(=O)Nc3ccc(OC(F)(F)F)cc32)cc1 (stereo unspecified) | 0.395% (inactive) | –
86 | COC(=O)c1c(NC(=O)C(=O)N2CCCCC2)sc2c1CC(C)(C)OC2 | -13.1% (inactive) | –

— PubChem BioAssay AID720504 (National Center for Advancing Translational Sciences (NCATS), 2013)
